# Assay results reported in PubChem BioAssay (Tox21).
# Where “and” joins values, the source holds several entries; their conditions need not be identical. Identical values can stand only once. Inconclusive results are not listed. A call without a number means that no potency is given here. More than one record can exist for a structure, and the calls need not agree. Calls of active or inactive are those of the source. Unless noted, calls follow the shape of the dose curve; as a rule, active = well fitted curve in the direction sought with a large enough effect in the repeat runs; inconclusive = weak or mixed curves; inactive = no such curve, though single readings can be large; an effect the other way counts as inactive or inconclusive.
# Tests used:
# [1] = target: Thyrotropin-releasing hormone receptor (Homo sapiens) (UniProt P34981); experiment: qHTS assay to identify small molecule agonists of the thyrotropin-releasing hormone receptor (TRHR) signaling pathway (AID 1346891; calls by dose curve;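 also: HEK293 cells expressing TRHR with calcium dye readout; series mostly up to about 58 µM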)
# Thyrotropin-releasing hormone receptor (Homo sapiens), sequence (P34981 whole entry, looked up): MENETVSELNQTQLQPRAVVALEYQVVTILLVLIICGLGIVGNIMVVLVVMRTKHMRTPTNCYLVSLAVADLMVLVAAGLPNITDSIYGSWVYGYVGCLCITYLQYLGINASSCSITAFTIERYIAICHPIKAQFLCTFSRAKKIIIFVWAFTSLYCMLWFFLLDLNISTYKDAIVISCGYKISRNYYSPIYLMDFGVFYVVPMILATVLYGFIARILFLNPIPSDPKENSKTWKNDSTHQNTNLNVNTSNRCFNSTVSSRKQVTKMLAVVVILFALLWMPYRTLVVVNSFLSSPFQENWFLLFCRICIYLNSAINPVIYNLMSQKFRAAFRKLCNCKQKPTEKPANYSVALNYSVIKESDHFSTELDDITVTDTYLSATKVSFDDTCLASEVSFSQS
# Method in brief: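 Cells: TRHR-Hek293, seeded and incubated 18 h. Dye loading: 2 h at 37 °C. Compound added from DMSO stock by pin tool. Read-out: kinetic calcium fluorescence over 3 min.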
# [2] = Human pregnane X receptor (PXR) small molecule agonists, qHTS cell viability counter screen (AID 1346977); also: nearly all actives have a fitted effect of over 50% in size; also: potency is read from the fitted curve at half-maximal effect
# Method in brief: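 Cytotoxicity counter screen run in the same wells as the PXR luciferase assay, using PXR-Luc HepG2 cells in charcoal-stripped serum medium. Viability: CellTiter-Fluor fluorescence after 24hr compound treatment.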
# [3] = Caspase-3/7 induction in HepG2 cells by small molecules, qHTS assay (AID 1346978); also: nearly all actives have a fitted effect of over 15% in size; also: potency is read from the fitted curve at half-maximal effect
# Method in brief: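 Caspase-3/7 induction was measured by Caspase-Glo 3/7 luminescence (30 min, room temperature) after a 17 hr compound exposure of wild-type HepG2 cells seeded at 2,000 per well and pre-incubated 5 hr.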
# [4] = Caspase-3/7 induction in CHO-K1 cells by small molecules, qHTS cell viability counter screen (AID 1346979); also: nearly all actives have a fitted effect of over 35% in size; also: potency is read from the fitted curve at half-maximal effect
# Method in brief: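 Cytotoxicity counter screen run in parallel with the caspase-3/7 assay: CHO-K1 cells, 16hr compound treatment at 37C, then CellTiter-Fluor for 1hr before fluorescence reading.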
# [5] = Caspase-3/7 induction in CHO-K1 cells by small molecules, qHTS assay (AID 1346980); also: nearly all actives have a fitted effect of over 15% in size; also: potency is read from the fitted curve at half-maximal effect
# Method in brief: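 Luminescent Caspase-Glo 3/7 read (30min, room temperature) quantified apoptosis induction. Cells were wild-type CHO-K1, treated with compound for 17hr at 37 C and 5% CO2.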
# [6] = Caspase-3/7 induction in HepG2 cells by small molecules, qHTS cell viability counter screen (AID 1346981); also: nearly all actives have a fitted effect of over 30% in size; also: potency is read from the fitted curve at half-maximal effect
# Method in brief: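 Wild-type HepG2 cells (2,000/well) were allowed to settle for 5 hr at 37 C, 5% CO2, then dosed with compounds in DMSO by pin transfer. After 16 hr at 37 C, CellTiter-Fluor was added and fluorescence read 1 hr later.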
# [7] = target: Nuclear receptor subfamily 1 group I member 2 (Homo sapiens) (UniProt O75469); experiment: Human pregnane X receptor (PXR) small molecule agonists, qHTS assay (AID 1346982); also: nearly all actives have a fitted effect of over 35% in size; also: potency is read from the fitted curve at half-maximal effect
# Nuclear receptor subfamily 1 group I member 2 (Homo sapiens), sequence (O75469 whole entry, looked up): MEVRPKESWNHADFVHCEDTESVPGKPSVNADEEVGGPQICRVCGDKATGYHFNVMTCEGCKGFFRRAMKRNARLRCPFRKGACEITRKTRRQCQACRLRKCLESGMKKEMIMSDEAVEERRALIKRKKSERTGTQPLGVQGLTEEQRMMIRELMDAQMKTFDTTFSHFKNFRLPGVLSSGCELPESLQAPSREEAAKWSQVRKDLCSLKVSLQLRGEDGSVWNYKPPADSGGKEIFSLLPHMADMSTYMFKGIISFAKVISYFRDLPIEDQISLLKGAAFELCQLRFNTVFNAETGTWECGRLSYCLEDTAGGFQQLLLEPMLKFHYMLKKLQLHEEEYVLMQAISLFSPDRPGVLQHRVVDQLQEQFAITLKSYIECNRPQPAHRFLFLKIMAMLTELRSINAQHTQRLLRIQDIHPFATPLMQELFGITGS
# Method in brief: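 PXR-Luc HepG2 cells (CYP3A4 promoter-driven luciferase) were seeded in medium with 5% charcoal-stripped FBS, left 5 hr at 37 C, then exposed to compounds in DMSO for 24 hr. Luminescence was read after ONE-Glo addition.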
# [8] = target: Nuclear receptor subfamily 1 group I member 2 (Rattus norvegicus) (UniProt Q9R1A7); experiment: Rat pregnane X receptor (rPXR) activation by small molecules, qHTS assay (AID 1346983); details: rPXR luciferase reporter cells, One-Glo luminescence, 24 h; max activation: stronger effect = higher value; also: nearly all actives have a fitted effect of over 20% in size; also: potency is read from the fitted curve at half-maximal effect
# Nuclear receptor subfamily 1 group I member 2 (Rattus norvegicus), sequence (Q9R1A7 whole entry, looked up): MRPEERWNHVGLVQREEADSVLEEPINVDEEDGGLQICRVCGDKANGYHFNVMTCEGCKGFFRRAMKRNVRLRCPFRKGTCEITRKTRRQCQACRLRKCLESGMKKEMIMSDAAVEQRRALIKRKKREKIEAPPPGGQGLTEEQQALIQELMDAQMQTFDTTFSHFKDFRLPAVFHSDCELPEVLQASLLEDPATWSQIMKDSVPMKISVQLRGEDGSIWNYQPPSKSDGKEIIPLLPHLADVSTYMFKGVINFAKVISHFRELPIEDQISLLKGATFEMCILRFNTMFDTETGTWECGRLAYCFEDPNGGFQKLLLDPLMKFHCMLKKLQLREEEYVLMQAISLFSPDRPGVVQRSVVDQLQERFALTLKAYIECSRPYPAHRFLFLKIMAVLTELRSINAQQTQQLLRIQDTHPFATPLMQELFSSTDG
# Method in brief: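 Luminescent readout (One-Glo luciferase, 30 min room temperature) followed 24 hr compound treatment at 37 C of rPXR cells plated 2,000 per well and preincubated 5hr; qHTS format with compounds delivered in DMSO.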
# [9] = target: Nuclear receptor subfamily 1 group I member 2 (Homo sapiens) (UniProt O75469); experiment: CYP3A4 induction through human pregnane X receptor (PXR) by small molecules, qHTS assay (AID 1346984); also: nearly all actives have a fitted effect of over 40% in size; also: potency is read from the fitted curve at half-maximal effect
# Method in brief: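 DPX-2 cells (HepG2 co-transfected with PXR and CYP3A4 promoter-luciferase) treated with compounds 24 h at 37C; luciferin-IPA CYP3A4 substrate 3uM final added for 3 h, then One-Glo; luminescence read. qHTS format.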
# [10] = target: Nuclear receptor subfamily 1 group I member 2 (Homo sapiens) (UniProt O75469); experiment: Human pregnane X receptor (PXR) activation by small molecules, qHTS assay (AID 1346985); also: nearly all actives have a fitted effect of over 40% in size
# Method in brief: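 DPX-2 cells (HepG2 co-transfected with a PXR response element and a CYP3A4-promoter luciferase construct) were seeded at 2,000 per well, rested 5 hr at 37C, then exposed to DMSO-dissolved compounds for 24 hr. Activation was read as luciferase luminescence.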
SMILES,Potency [1],Potency [2],Potency [3],Potency [4],Potency [5],Potency [6],Potency [7],max activation [8],Potency [9],Potency [10],Potency [8]
COC(=O)CCS,inactive,inactive,inactive,inactive,inactive,inactive,inactive,–,–,–,–
Cc1cc(C)cc(N)c1,inactive,inactive,inactive,inactive,inactive,inactive,61.9 µM (active),–,–,–,–
O=C1NC(=O)c2cc([N+](=O)[O-])ccc21,inactive,inactive,inactive,inactive,inactive,inactive,61.6 µM (active),–,–,–,–
NCCNCCO,inactive,inactive,inactive,inactive,inactive,inactive,inactive,–,–,–,–
OC1(c2ccccc2)CCNCC1,inactive,inactive,inactive,inactive,inactive,inactive,inactive,–,–,–,–
Brc1cc2ccccc2c2ccccc12,inactive,inactive,inactive,inactive,inactive,inactive,–,–,–,–,–
CC(C)(c1ccccc1)c1ccccc1,inactive,inactive,inactive,inactive,inactive,inactive,–,–,–,–,–
C=C1C[C@@]23CC[C@H]4[C@@](C)(CCC[C@@]4(C)C(=O)O[C@@H]4O[C@H](CO)[C@@H](O)[C@H](O)[C@H]4O)[C@@H]2CC[C@]1(O[C@@H]1O[C@H](CO)[C@@H](O)[C@H](O[C@@H]2O[C@H](CO)[C@@H](O)[C@H](O)[C@H]2O)[C@H]1O[C@@H]1O[C@H](CO)[C@@H](O)[C@H](O)[C@H]1O)C3,inactive,inactive,inactive,inactive,inactive,inactive,inactive,–,–,–,–
Cc1c(C)c2c(c(C)c1OC(=O)CCC(=O)OCCO)CC[C@@](C)(CCC[C@H](C)CCC[C@H](C)CCCC(C)C)O2,inactive,inactive,inactive,inactive,inactive,inactive,inactive,–,–,–,–
FC(F)(F)c1ccccc1Cl,inactive,inactive,inactive,inactive,inactive,inactive,inactive,–,–,–,–
CC(C)C=O,inactive,inactive,inactive,inactive,inactive,inactive,–,–,–,–,–
COc1cc(C(=O)NCCCCCC(=O)O)cc(OC)c1OC,inactive,inactive,inactive,inactive,inactive,inactive,inactive,-0.807% (inactive),inactive,inactive,–
Nc1ccc(N=Nc2ccccc2)c(N)c1,inactive,33.6 µM (active),inactive,59.8 µM (active),inactive,53.3 µM (active),1.69 µM (active),–,–,–,–
CC(=O)Oc1ccc([N+](=O)[O-])cc1CCl,inactive,48.6 µM (active),inactive,30.6 µM (active),inactive,27.3 µM (active),inactive,–,–,–,–
Cc1ccc(OC(=O)c2ccccc2O)cc1,inactive,inactive,inactive,inactive,inactive,inactive,inactive,–,–,–,–
C/C=C/C=C/C=O,inactive,inactive,inactive,inactive,inactive,inactive,inactive,–,–,–,–
CN(C)CCC=C1c2ccccc2C=Cc2ccccc21,inactive,13.3 µM (active),inactive,inactive,inactive,inactive,inactive,0.747% (inactive),31.6 µM (active),–,–
CN1C(=O)OC(C)(C)C1=O,inactive,inactive,inactive,inactive,inactive,inactive,37.9 µM (active),-2.55% (inactive),inactive,inactive,–
C[C@@H]1CC(=O)NN=C1c1ccc(NN=C(C#N)C#N)cc1,inactive,16.8 µM (active) and 21.1 µM (active),29.8 µM (active),11.9 µM (active),inactive and 13.3 µM (active),18.8 µM (active) and 23.7 µM (active),11.9 µM (active) and 21.1 µM (active),–,inactive,inactive,14.1 µM (active)
CS(=O)(=O)c1ccc(-c2cn3ccccc3n2)cc1,inactive,inactive,inactive,inactive,inactive,inactive,2.66 µM (active),–,–,–,–
CCC=CC#N,inactive,inactive,inactive,inactive,inactive,inactive,47.1 µM (active),–,–,–,–
Cc1cc(O)c(C)c(C)c1O,inactive,inactive,inactive,inactive,inactive,inactive,inactive,–,–,–,–
C[C@@H](O)[C@H]1C(=O)N2C(C(=O)O)=C([C@H]3CCCO3)S[C@H]12,inactive,inactive,inactive,inactive,inactive,inactive,inactive,-4.46% (inactive),inactive,inactive,–
O[C@@H]1CO[C@H]2[C@@H]1OC[C@@H]2O,inactive,inactive,inactive,inactive,inactive,inactive,inactive,-1.59% (inactive),inactive,inactive,–
CCN(CC)CCNC(=O)COc1ccc(OC)cc1,inactive,inactive,inactive,inactive,inactive,inactive,inactive,6.52% (inactive),inactive,inactive,–
